The values below come from ChEMBL document CHEMBL1961873, “Compounds: GSK PKIS; Assays: Nanosyn kinase panel” (2012).

For assay [1], the target named is High affinity nerve growth factor receptor (Homo sapiens) (UniProt P04629). To be noted: at 1 µM.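 Further: each value is the mean percent inhibition of TRKA.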
In assay [2] the target is BDNF/NT-3 growth factors receptor (Homo sapiens) (UniProt Q16620). To be noted: at 0.1 µM.
For assay [3] the target is unchanged. To be noted: at 1 µM.
For assay [4], the target named is NT-3 growth factor receptor (Homo sapiens) (UniProt Q16288). To be noted: at 0.1 µM.
The target is the same in assay [5]. To be noted: at 1 µM.
For assay [6], the target named is T1, Tyrosine-protein kinase TXK (Homo sapiens) (UniProt P42681).
T1 sequence (whole entry): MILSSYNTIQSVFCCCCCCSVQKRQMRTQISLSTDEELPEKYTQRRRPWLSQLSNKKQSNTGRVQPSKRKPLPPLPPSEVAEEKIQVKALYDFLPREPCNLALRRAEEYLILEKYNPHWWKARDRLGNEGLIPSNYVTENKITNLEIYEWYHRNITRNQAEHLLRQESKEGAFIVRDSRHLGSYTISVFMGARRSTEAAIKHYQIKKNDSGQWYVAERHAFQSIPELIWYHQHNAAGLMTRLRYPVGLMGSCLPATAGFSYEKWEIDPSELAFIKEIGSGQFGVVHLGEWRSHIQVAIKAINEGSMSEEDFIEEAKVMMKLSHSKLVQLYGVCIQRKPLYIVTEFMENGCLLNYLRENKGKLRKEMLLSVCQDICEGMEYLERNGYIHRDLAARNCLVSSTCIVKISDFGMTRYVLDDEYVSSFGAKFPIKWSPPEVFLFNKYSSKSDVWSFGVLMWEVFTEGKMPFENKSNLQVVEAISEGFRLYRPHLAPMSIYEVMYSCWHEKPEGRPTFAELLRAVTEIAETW
To be noted: at 0.1 µM.

Assay [7] addresses T1, Tyrosine-protein kinase TXK (Homo sapiens). To be noted: at 1 µM.
Assay [8] deals with Non-receptor tyrosine-protein kinase TYK2 (Homo sapiens) (UniProt P29597). To be noted: at 0.1 µM.
For assay [9], the target named is T2, Dual specificity protein kinase TTK (Homo sapiens) (UniProt P33981).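 Further: reported figures are mean TTK inhibition at 1 µM.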
T2 sequence (whole entry): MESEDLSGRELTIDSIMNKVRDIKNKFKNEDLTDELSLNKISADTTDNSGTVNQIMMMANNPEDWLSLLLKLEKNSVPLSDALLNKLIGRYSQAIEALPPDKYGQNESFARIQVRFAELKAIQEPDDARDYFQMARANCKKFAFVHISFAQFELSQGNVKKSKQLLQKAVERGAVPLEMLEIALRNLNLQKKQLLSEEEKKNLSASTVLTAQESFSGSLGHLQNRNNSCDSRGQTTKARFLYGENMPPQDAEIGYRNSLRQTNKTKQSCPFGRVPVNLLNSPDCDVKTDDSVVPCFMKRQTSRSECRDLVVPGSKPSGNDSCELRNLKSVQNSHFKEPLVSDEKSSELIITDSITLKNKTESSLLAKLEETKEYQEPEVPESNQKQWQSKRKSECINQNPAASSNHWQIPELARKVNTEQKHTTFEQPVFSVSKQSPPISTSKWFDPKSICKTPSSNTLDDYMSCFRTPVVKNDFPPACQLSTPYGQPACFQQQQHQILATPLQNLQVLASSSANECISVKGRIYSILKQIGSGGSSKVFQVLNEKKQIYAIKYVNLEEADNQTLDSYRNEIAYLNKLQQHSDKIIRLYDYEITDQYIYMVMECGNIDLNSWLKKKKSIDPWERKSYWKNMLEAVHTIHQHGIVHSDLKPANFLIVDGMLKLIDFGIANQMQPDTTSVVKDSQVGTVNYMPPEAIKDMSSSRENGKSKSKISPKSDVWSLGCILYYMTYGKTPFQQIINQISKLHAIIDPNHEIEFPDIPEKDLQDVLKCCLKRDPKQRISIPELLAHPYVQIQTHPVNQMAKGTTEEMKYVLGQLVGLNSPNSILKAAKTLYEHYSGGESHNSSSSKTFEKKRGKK
To be noted: at 1 µM.

Assay [10] has as its target T3, Aurora kinase A (Homo sapiens) (UniProt O14965).
T3 sequence (whole entry): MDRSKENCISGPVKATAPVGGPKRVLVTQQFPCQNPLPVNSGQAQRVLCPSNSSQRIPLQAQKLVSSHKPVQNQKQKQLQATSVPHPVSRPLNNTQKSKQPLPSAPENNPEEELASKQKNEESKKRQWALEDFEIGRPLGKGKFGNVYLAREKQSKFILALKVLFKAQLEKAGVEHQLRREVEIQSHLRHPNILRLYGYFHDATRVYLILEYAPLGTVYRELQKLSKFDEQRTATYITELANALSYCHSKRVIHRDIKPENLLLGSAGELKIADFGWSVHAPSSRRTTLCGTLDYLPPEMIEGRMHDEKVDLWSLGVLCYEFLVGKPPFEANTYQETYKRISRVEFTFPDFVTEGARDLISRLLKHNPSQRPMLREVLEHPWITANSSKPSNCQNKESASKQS
To be noted: at 0.1 µM.

In assay [11] the target is T3, Aurora kinase A (Homo sapiens). To be noted: at 1 µM.
In assay [12] the target is Aurora kinase B (Homo sapiens) (UniProt Q96GD4). To be noted: at 0.1 µM.
Assay [13] shares this target. To be noted: at 1 µM.
Assay [14] addresses T4, Aurora kinase C (Homo sapiens) (UniProt Q9UQB9).
T4 sequence (whole entry): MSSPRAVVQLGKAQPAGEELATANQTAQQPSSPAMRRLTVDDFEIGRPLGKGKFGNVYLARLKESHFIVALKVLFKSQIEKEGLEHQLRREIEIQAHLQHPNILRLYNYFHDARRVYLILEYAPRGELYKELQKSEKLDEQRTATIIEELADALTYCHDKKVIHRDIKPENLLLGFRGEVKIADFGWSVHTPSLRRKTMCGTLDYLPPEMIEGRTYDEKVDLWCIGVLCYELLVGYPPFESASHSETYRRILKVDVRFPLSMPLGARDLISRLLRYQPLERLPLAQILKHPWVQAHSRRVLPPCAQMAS
To be noted: at 0.1 µM.

Assay [15] deals with T4, Aurora kinase C (Homo sapiens). To be noted: at 1 µM.
The target in assay [16] is Serine/threonine-protein kinase 10 (Homo sapiens) (UniProt O94804). To be noted: at 0.1 µM.
Assay [17] has the same target. To be noted: at 1 µM.
Assay [18] has as its target T5, Mitogen-activated protein kinase kinase kinase kinase 2 (Homo sapiens) (UniProt Q12851).
T5 sequence (whole entry): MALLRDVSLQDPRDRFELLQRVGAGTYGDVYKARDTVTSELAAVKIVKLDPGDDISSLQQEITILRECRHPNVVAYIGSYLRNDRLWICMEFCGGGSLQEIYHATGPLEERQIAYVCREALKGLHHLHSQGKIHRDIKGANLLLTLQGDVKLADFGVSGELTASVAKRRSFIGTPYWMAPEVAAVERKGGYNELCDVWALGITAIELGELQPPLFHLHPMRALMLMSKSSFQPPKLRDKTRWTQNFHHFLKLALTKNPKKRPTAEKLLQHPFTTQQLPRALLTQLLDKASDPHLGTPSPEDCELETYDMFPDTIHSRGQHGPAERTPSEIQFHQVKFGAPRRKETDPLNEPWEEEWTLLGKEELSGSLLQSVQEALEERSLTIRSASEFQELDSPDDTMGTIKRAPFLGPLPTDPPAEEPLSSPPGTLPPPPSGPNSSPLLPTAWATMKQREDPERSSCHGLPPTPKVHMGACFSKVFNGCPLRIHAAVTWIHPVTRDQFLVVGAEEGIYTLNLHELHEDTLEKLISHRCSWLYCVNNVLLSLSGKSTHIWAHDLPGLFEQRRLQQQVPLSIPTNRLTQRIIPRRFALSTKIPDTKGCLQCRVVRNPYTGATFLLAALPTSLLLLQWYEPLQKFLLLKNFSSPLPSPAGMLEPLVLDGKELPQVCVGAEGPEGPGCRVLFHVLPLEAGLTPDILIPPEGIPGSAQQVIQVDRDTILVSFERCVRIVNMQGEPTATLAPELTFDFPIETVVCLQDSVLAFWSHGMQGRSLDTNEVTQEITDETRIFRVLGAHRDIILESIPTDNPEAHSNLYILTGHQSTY
To be noted: at 0.1 µM.

For assay [19], the target named is T5, Mitogen-activated protein kinase kinase kinase kinase 2 (Homo sapiens). To be noted: at 1 µM.
Assay [20] concerns the target Mitogen-activated protein kinase kinase kinase kinase 4 (Homo sapiens) (UniProt O95819). To be noted: at 0.1 µM.

Broadly, the inhibition is the drop in the measured response relative to a control, in per cent.

“And” between values parts separate entries of the source, which are not always exact repeats. Identical values can stand only once.

Chain of Serine/threonine-protein kinase 10 (Homo sapiens) (O94804 whole entry, looked up): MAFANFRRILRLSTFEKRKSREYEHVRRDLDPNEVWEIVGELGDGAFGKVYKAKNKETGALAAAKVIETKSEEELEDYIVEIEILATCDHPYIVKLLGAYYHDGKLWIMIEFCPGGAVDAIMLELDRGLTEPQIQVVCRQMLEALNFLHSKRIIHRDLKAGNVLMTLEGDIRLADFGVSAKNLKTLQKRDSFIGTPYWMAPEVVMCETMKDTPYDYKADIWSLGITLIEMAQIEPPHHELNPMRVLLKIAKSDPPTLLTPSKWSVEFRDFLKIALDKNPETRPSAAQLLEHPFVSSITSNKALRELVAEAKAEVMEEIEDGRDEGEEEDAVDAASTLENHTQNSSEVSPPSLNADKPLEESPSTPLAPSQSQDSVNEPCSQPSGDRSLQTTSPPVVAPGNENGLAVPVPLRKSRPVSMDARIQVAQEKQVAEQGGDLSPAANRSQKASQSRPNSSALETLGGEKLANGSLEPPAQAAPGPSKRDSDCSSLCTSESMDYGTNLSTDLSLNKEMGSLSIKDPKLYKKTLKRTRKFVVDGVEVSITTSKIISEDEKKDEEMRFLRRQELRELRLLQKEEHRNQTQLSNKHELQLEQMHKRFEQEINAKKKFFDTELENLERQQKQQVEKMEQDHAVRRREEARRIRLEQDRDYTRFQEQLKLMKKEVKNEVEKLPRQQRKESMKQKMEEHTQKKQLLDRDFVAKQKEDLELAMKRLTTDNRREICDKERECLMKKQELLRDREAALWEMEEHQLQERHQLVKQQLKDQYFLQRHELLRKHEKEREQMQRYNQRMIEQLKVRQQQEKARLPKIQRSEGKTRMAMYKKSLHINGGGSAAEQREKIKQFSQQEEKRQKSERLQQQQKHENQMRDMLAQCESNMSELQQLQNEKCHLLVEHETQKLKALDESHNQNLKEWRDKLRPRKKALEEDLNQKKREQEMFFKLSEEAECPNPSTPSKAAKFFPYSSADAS
Chain of Aurora kinase B (Homo sapiens) (Q96GD4 whole entry): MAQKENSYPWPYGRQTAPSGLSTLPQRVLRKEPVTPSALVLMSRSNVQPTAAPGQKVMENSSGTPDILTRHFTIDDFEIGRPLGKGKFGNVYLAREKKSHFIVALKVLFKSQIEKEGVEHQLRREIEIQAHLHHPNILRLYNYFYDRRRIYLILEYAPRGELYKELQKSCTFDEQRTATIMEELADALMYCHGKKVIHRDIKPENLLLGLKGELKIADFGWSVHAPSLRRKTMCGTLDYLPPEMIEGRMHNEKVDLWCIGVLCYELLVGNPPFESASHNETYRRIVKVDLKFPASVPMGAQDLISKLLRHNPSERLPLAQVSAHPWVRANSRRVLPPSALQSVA
Chain of Mitogen-activated protein kinase kinase kinase kinase 4 (Homo sapiens) (O95819 2-1239 limits assumed): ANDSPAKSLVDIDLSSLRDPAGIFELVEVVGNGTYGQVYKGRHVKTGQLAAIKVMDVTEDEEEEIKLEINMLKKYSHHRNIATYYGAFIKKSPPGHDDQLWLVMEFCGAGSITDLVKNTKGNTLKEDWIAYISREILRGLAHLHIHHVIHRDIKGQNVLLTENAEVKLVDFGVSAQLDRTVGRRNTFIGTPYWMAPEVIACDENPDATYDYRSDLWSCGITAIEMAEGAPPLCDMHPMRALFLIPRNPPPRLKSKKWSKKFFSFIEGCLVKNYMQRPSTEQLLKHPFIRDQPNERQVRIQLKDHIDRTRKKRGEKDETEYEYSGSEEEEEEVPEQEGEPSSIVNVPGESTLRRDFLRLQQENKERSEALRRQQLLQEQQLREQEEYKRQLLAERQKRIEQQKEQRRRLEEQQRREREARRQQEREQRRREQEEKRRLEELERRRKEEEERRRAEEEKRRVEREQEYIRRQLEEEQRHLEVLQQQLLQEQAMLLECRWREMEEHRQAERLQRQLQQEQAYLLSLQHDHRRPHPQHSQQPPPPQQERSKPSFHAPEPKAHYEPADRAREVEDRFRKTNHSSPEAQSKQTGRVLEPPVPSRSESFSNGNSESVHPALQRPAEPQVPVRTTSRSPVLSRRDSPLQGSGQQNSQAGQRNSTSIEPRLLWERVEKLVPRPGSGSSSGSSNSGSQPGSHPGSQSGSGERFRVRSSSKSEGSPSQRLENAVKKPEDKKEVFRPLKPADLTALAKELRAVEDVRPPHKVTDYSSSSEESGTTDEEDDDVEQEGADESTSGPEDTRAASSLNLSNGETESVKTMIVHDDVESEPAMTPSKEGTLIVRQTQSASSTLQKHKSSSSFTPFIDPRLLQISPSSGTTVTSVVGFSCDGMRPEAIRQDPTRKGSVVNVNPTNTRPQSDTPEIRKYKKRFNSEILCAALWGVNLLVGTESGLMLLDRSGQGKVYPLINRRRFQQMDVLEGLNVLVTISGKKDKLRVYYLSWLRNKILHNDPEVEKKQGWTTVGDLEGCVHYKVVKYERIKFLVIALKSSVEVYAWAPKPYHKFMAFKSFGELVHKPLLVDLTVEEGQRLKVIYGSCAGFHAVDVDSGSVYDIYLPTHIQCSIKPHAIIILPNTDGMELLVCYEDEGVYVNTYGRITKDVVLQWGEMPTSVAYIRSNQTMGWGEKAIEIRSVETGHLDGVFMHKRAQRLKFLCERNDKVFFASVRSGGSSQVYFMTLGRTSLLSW
Chain of Non-receptor tyrosine-protein kinase TYK2 (Homo sapiens) (P29597 whole entry): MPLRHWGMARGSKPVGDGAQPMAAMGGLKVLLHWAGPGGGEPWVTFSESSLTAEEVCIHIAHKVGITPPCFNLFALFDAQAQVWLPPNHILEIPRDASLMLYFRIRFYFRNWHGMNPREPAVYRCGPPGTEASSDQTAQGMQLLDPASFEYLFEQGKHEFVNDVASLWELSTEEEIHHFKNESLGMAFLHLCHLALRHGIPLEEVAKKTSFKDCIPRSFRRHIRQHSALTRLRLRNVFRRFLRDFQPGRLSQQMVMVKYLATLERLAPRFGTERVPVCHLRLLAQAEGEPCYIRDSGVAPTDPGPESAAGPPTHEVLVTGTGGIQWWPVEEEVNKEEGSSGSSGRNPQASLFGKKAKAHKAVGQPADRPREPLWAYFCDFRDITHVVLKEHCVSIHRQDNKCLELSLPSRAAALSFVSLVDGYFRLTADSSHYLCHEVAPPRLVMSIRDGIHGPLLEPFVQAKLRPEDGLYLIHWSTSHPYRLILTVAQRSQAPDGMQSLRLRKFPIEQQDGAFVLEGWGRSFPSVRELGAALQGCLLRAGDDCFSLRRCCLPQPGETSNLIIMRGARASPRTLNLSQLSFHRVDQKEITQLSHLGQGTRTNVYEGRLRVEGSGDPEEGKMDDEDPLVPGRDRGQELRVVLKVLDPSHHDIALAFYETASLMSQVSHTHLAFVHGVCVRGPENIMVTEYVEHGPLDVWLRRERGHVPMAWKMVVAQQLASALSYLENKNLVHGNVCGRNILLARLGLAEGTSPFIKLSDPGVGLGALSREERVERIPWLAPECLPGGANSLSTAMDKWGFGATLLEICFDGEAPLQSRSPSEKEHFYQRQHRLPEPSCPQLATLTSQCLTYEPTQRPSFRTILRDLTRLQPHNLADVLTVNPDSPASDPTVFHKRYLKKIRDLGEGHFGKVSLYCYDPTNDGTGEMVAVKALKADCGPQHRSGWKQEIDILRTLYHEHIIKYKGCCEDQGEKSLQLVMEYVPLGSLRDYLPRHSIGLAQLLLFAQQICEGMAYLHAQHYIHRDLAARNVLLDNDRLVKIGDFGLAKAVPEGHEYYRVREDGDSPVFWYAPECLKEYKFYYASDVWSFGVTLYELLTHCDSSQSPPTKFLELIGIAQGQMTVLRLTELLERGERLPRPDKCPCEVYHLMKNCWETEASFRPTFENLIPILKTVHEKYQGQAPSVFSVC
Chain of NT-3 growth factor receptor (Homo sapiens) (Q16288 32-839 limits assumed): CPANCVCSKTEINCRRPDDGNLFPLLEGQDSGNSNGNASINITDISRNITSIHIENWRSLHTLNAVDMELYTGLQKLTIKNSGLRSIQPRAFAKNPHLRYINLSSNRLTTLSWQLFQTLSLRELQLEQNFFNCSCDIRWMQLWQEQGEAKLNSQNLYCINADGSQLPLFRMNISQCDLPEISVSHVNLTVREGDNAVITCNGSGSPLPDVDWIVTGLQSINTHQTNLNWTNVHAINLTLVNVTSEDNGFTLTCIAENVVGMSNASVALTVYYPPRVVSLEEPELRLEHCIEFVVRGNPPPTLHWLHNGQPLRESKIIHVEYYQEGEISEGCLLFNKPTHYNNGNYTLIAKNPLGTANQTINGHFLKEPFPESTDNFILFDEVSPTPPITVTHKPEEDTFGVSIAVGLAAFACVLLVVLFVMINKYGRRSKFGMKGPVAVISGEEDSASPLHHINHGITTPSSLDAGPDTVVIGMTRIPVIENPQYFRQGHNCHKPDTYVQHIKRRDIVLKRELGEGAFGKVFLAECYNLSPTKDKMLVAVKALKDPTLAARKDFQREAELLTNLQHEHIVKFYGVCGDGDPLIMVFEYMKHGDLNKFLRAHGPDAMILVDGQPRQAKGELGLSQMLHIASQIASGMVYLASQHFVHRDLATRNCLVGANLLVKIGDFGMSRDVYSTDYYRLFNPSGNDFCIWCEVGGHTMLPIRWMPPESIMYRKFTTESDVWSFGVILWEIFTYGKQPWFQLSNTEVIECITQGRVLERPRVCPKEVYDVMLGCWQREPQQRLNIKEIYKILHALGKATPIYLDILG

For `CN1CCC(C(=O)Nc2n[nH]c3nc(-c4ccc(O)cc4)c(Br)cc23)CC1`, the inhibition in [1] is 1.2% and 2.04%; in assay [2] it was 2.51% and 1.42%; in [3], 3.32% and 2.74%; in assay [4], 3.04% and 2.59%; in assay [5] it was 4.91% and 0.79%; in [6] it was -0.5% and 4.86%. In addition, the inhibition in assay [7] is -0.68% and 3.3%; in assay [8], -2.31% and 0.31%; in [9], 19% and 6.37%; in assay [10], -1.93% and 2.95%; in assay [11], 3.82% and 3.89%; in assay [12], -1.01% and 4.45%. For the same compound, the inhibition in assay [13] was 4.6% and 6.84%; in assay [14], -1.83% and 3.73%; in assay [15], -7.86% and 5.17%; in assay [16], 4.1% and 3%; in assay [17] it was 13.5% and 9.07%; in assay [18], 4.77% and 3.87%. Further, the inhibition in [19] is 24.7% and 19.9%; in [20] it was 7.33% and 2.89%.
With `CCN1CCC(C(=O)Nc2n[nH]c3nnc(-c4cccc(F)c4F)cc23)CC1`, the inhibition in assay [1] is 4.28%; in assay [2] it was 0.46%; in assay [3], 1.47%; in assay [4], 2.09%; in assay [5], 0.96%; in assay [6], -0.15%. The inhibition in assay [7] is 1.19%; in [8], 3.04%; in [9], 2.28%; in assay [10], 2.41%; in assay [11], 0.34%; in assay [12], -0.39%. Also, the inhibition is 3.97% in [13]; 0.94% in assay [14]; 5.27% in assay [15]; -0.44% in assay [16]; -0.07% in assay [17]; 2.45% in assay [18]. In addition, the figures for the inhibition in assay [19] and in assay [20] were 3.52% and 3.47%, respectively.
On to `Cc1nnc(-c2cccc(-c3ccc(C(=O)NCC4CC4)cc3)c2)o1`, for which the inhibition in [1] was 1.38%; in assay [2] it was 2.02%; in assay [3], 4.55%; in assay [4] it was 3.7%; in assay [5] it was 3.95%; in assay [6] it was 2.44%. Moreover, the inhibition is 3.16% in assay [7]; -5.67% in assay [8]; 0.98% in [9]; 1.82% in [10]; 7.79% in [11]; 3.21% in [12]. The inhibition in assay [13] was 3.09%; in [14], 1.3%; in [15] it was -4.74%; in assay [16], 6.23%; in assay [17], 7.39%; in assay [18], 1.46%. Further, the inhibition in assay [19] came out at 3.14%; in assay [20], 7.44%.
For `c1cnn2ncc(-c3ccnc(NCCCN4CCOCC4)n3)c2c1`, the inhibition stood at 1.75% in [1]; 3.17% in [2]; 1.35% in assay [3]; 3.48% in assay [4]; 2.63% in assay [5]; 1.71% in assay [6]. In addition, the inhibition is -0.63% in assay [7]; -5.16% in assay [8]; 8.22% in assay [9]; 2.65% in assay [10]; 8.82% in assay [11]; 2.38% in assay [12]. For the same compound, the inhibition in assay [13] is 5.43%; in [14] it was -0.51%; in assay [15], 1.86%; in [16], 4.84%; in assay [17], 1.98%; in assay [18], -0.2%. Besides, the inhibition in assay [19] worked out at 1.94%; in assay [20], 4.7%.
Turning to `NS(=O)(=O)c1cccc(N/C=C2\C(=O)Nc3ccccc32)c1`, the inhibition was determined as 16.2% in assay [1]; 6.02% in assay [2]; 32.9% in [3]; 6.86% in [4]; 32.3% in assay [5]; 4.29% in assay [6]. In addition, the inhibition is 6.83% in assay [7]; -2.94% in assay [8]; 21.3% in assay [9]; 7.85% in [10]; 47.6% in assay [11]; 6.68% in [12]. Also, the inhibition turned out to be 40.5% in assay [13]; 7.7% in assay [14]; 76.7% in assay [15]; 4.31% in assay [16]; 9.72% in [17]; 4.14% in assay [18]. Also, the inhibition in assay [19] came out at 28.9%; in assay [20], 23.3%.
